Common to all, as to assay: yeast three-hybrid, YBZ-1, SC-Leu-His + 0.5 mM 3-AT, 4 days
Conditions in all cases: tags: N-Gal4 AD-HA kept; label: inside an RPR1-promoter hybrid RNA with tandem MS2 sites; ssRNA

For one experiment, the target named is PUM1 PUF domain R8-GYR (Homo sapiens, UniProt Q14671 828-1176, N1122G;Q1126R). In short, it runs like this: (§1)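 Sequencing with Illumina followed PCR amplification of the repeat regions from transformants grown four days on SC-Leu (input) or SC-Leu-His + 0.5 mM 3-AT (selection). The transformants were strain YBZ-1 with a LexA–MS2 coat fusion and a HIS3 reporter, carrying Pumilio-1 PUF domain libraries and matching RNA elements. The interaction score is the log change in variant frequency from input to selection, computed in log2 with a pseudocount of 1 for absent variants.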

The target of the next experiment is PUM1 PUF domain R4-DFL (Homo sapiens, UniProt Q14671 828-1176, N971D;H972F;Q975L). In short, it runs like this:
as §1

In another experiment the target is PUM1 PUF domain R3-PHH (Homo sapiens, UniProt Q14671 828-1176, C935P;R936H;Q939H). In short, it runs like this:
as §1

A further experiment concerns the target PUM1 PUF domain R8-RHW (Homo sapiens, UniProt Q14671 828-1176, N1122R;Y1123H;Q1126W). In short, it runs like this:
as §1

For the next experiment, the target named is PUM1 PUF domain R8-KRK (Homo sapiens, UniProt Q14671 828-1176, N1122K;Y1123R;Q1126K). In short, it runs like this:
as §1

A further experiment concerns the target PUM1 PUF domain R4-PYS (Homo sapiens, UniProt Q14671 828-1176, N971P;H972Y;Q975S). In short, it runs like this:
as §1

A further experiment has as its target PUM1 PUF domain R1-YGR (Homo sapiens, UniProt Q14671 828-1176, S863Y;R864G;Q867R). In short, it runs like this: as §1
The next experiment concerns the target PUM1 PUF domain R1-RCT (Homo sapiens, UniProt Q14671 828-1176, S863R;R864C;Q867T). In short, it runs like this:
as §1

In another experiment the target is PUM1 PUF domain R7-DNV (Homo sapiens, UniProt Q14671 828-1176, S1079D;E1083V). In short, it runs like this:
as §1

In a further experiment the target is PUM1 PUF domain R7-RSW (Homo sapiens, UniProt Q14671 828-1176, S1079R;N1080S;E1083W). In short, it runs like this:
as §1

“GGCUAGAACUAGUGGAUCCCCCGGCGCCCGGCGGCUCGAGCCCGGGUAAGUGUAAAUAGUCUGCAUGCCGCCGGGCGCCAUGCCUGCAGGUCGACUCUAGAAAACAUG”: the binding signal was 5.16 log2 enrichment (interaction score) with PUM1 PUF domain R8-GYR; 5.04 log2 enrichment (interaction score) in the experiment with PUM1 PUF domain R4-DFL; 4.19 log2 enrichment (interaction score) with PUM1 PUF domain R3-PHH; 2.9 log2 enrichment (interaction score) in the experiment with PUM1 PUF domain R8-RHW; 3.65 log2 enrichment (interaction score) with PUM1 PUF domain R8-KRK.
With “GGCUAGAACUAGUGGAUCCCCCGGCGCCCGGCGGCUCGAGCCCGGGUAAGUGUACAUAGUCUGCAUGCCGCCGGGCGCCAUGCCUGCAGGUCGACUCUAGAAAACAUG”, in the experiment with PUM1 PUF domain R4-PYS, the binding signal was 5.7 log2 enrichment (interaction score).
As for “GGCUAGAACUAGUGGAUCCCCCGGCGCCCGGCGGCUCGAGCCCGGGUAAGUGUAAAUCGUCUGCAUGCCGCCGGGCGCCAUGCCUGCAGGUCGACUCUAGAAAACAUG”, the binding signal with PUM1 PUF domain R1-YGR is 5.61 log2 enrichment (interaction score).
With “GGCUAGAACUAGUGGAUCCCCCGGCGCCCGGCGGCUCGAGCCCGGGUAAGCGUAAAUAGUCUGCAUGCCGCCGGGCGCCAUGCCUGCAGGUCGACUCUAGAAAACAUG”, the binding signal is 5.09 log2 enrichment (interaction score) in the experiment with PUM1 PUF domain R8-GYR, 4.05 log2 enrichment (interaction score) with PUM1 PUF domain R8-RHW and 4.95 log2 enrichment (interaction score) with PUM1 PUF domain R8-KRK.
As to “GGCUAGAACUAGUGGAUCCCCCGGCGCCCGGCGGCUCGAGCCCGGGUAAGUGUAAAUGGUCUGCAUGCCGCCGGGCGCCAUGCCUGCAGGUCGACUCUAGAAAACAUG”, the binding signal was 2.18 log2 enrichment (interaction score) in the experiment with PUM1 PUF domain R1-YGR and 3.84 log2 enrichment (interaction score) with PUM1 PUF domain R1-RCT.
“GGCUAGAACUAGUGGAUCCCCCGGCGCCCGGCGGCUCGAGCCCGGGUAAGUUUAAAUAGUCUGCAUGCCGCCGGGCGCCAUGCCUGCAGGUCGACUCUAGAAAACAUG”: the binding signal is 3.87 log2 enrichment (interaction score) in the experiment with PUM1 PUF domain R7-DNV and 2.57 log2 enrichment (interaction score) with PUM1 PUF domain R7-RSW.
For “GGCUAGAACUAGUGGAUCCCCCGGCGCCCGGCGGCUCGAGCCCGGGUAAGUGUAAUUAGUCUGCAUGCCGCCGGGCGCCAUGCCUGCAGGUCGACUCUAGAAAACAUG”, the binding signal with PUM1 PUF domain R3-PHH was 2.2 log2 enrichment (interaction score).
Turning to “GGCUAGAACUAGUGGAUCCCCCGGCGCCCGGCGGCUCGAGCCCGGGUAAGUGUAUAUAGUCUGCAUGCCGCCGGGCGCCAUGCCUGCAGGUCGACUCUAGAAAACAUG”, the results for the binding signal with PUM1 PUF domain R4-PYS and with PUM1 PUF domain R4-DFL were 5.95 log2 enrichment (interaction score) and 2.93 log2 enrichment (interaction score), respectively.
With “GGCUAGAACUAGUGGAUCCCCCGGCGCCCGGCGGCUCGAGCCCGGGUAAGUGUAAAUUGUCUGCAUGCCGCCGGGCGCCAUGCCUGCAGGUCGACUCUAGAAAACAUG”, the figures for the binding signal in the experiment with PUM1 PUF domain R1-YGR and with PUM1 PUF domain R1-RCT were 6.42 log2 enrichment (interaction score) and 4.25 log2 enrichment (interaction score), respectively.

These data come from PMC8384837, “Expanding the binding specificity for RNA recognition by a PUF domain”.
